Screens (PubChem)
The list is not random: actives were taken first. Their share in the collection is about 7.3%.
SMN2 splice up: qHTS Assay for Enhancers of SMN2 Splice Variant Expression; HEK293 SMN2-luciferase splicing reporter, luminescence, 30-36 h; Potency, µM (doses to about 46.1 µM), without a hit: at the highest dose activity change, positive = activation, most hits filed as activators; 210,000 tested, 2.8% active; note: % of control where 0% means no effect; nearly all actives have a fitted effect of over 55% in size
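HEK293 cells carry an SMN2 […]–luciferase reporter in which exon 7 inclusion puts luciferase in frame. Cells were plated 10-12 h before compound addition, then incubated 30-36 h at 37C. ONE-Glo luminescence was read; sodium butyrate at 4.5 mM final served as control.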
ELG1 genotoxic: qHTS screen for small molecules that induce genotoxicity in human embryonic kidney (HEK293T) cells expressing luciferase-tagged ELG1; HEK293T ELG1-luciferase reporter, luminescence, 16 h; Potency, µM (titrated, usually from 46 µM), without a hit: at the top dose activity change, positive = activation, actives largely listed as activators; 330,000 tested, 1.3% active; note: % of control where 0% means no effect; nearly all actives have a fitted effect of over 60% in size
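DMSO vehicle served as control against compound-treated ELG1-luciferase HEK293T cells; exposure lasted 16 hr at 37 °C and 5% CO2, followed by ONE-Glo luminescence detection after 30 min.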
NPC1 promoter act: qHTS Assay for NPC1 Promoter Activators. Huh7 NPC1 promoter luciferase reporter, 24 h. Potency, µM (highest dose often 9.22 µM), without a hit: top-dose activation, actives largely listed as activators. 320,000 tested, 2.4% active; note: % of control where 0% means no effect; nearly all actives have a fitted effect of over 60% in size
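In 1536-well qHTS, Huh7 cells harboring an NPC1 promoter–luciferase construct received compound for 24 h; activation was quantified by luminescence following luciferase reagent addition.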
FLuc modulator: qHTS profiling assay for firefly luciferase inhibitor/activator using purifed enzyme and Km concentrations of substrates (counterscreen for miR-21 project); Luciferin 4-monooxygenase (Photinus pyralis), P08659; purified FLuc, Km substrates, luminescence inhibition; 360,000 tested, 6.9% active; AID 588342, 2011; Potency, µM (titrated, usually from 57.5 µM), without a hit: top-dose activity change, negative = inhibition, actives largely listed as inhibitors;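 note: plate controls were vehicle for no effect and reference inhibitor for full effect; nearly all actives have a fitted effect of over 55% in size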
Target sequence (P08659 whole entry, looked up): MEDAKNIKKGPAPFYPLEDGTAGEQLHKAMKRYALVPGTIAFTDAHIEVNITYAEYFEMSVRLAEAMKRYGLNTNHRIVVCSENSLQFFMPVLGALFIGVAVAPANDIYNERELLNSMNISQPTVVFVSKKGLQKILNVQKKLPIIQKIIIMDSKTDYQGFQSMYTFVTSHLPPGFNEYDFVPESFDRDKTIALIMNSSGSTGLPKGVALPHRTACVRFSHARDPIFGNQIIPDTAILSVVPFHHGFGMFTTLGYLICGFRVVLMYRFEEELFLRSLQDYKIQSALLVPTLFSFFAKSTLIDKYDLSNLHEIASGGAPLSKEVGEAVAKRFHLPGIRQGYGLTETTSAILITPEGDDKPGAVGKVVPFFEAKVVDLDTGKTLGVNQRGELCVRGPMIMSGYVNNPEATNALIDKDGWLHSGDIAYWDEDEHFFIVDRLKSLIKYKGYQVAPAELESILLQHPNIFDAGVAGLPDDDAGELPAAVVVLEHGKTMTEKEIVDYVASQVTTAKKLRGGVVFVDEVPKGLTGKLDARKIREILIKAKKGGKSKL
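Purified P. pyralis luciferase (10nM final) with 10uM D-luciferin and 10uM ATP (Km levels) in 50mM Tris acetate pH 7.5, 10mM Mg acetate, 0.01% Tween-20, 0.05% BSA; qHTS 6-point titration, ~60 µM downward; luminescence read.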
Luc counter: Counterscreen for Luciferase (Kinase-Glo TM) Inhibition | Luciferin 4-monooxygenase (Photuris pensylvanica), Q27757 | Kinase-Glo luciferase, ATP luminescence, 8 min | Potency, µM (doses to about 38.3 µM), inactives show at the top dose activity change, negative = inhibition, actives largely listed as inhibitors | 200,000 tested, 0.28% active; note: % is set by controls: 0 for no effect and ±100 for the full control effect; nearly all actives have a fitted effect of over 60% in size
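Compound is pinned into ATP-containing buffer (10 uM ATP, imidazole pH 7.2, 7 mM MgCl2). Kinase-Glo luciferase reagent is then added. Light output is recorded following an 8-min room-temperature incubation.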
Rab9 promoter act: qHTS Assay for Rab9 Promoter Activators | Huh7 Rab9 promoter-luciferase reporter, luminescence, 24 h | Potency, µM (top dose mostly 9.22 µM), inactives show top-dose activation, negative = inhibition, hits mostly activators | 320,000 tested, 2.8% active | AID 485297, 2010; note: % of control where 0% means no effect; nearly all actives have a fitted effect of over 60% in size
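Luminescence read-out: Huh7 cells stably expressing Rab9-luciferase, treated 24 h with compound at 37 °C, then lysed with luciferase reagent for 10 min at ambient before reading.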
* = called active by the depositor; ? = inconclusive; . = not tested or not shown; [ ] = another dose, or the depositor's remark. Calls come from the whole dose curve; as a rule, active = well fitted curve in the direction sought with a large enough effect; inconclusive = small, poorly fitted or top-dose-only effect, or another doubt; inactive = no such curve, though single readings can be large; an effect the other way counts as inactive or inconclusive. Potency is the fitted concentration of half-maximal effect.

SMILES	SMN2 splice up	ELG1 genotoxic	NPC1 promoter act	FLuc modulator	Luc counter	Rab9 promoter act
Nc1nc2ccccc2n1C(=O)c1ccco1	13µM*	?	?	11µM*	?	2.5µM*
Cc1ccc(NC(=O)c2cc3c(s2)CCC3)cc1S(=O)(=O)N1CCOCC1	-36%	-15%	4%	13µM*	-2%	-4%
O=C(O)CSc1nnc(-c2ccccc2)c(-c2ccccc2)n1	.	-1%	-2%	2%	.	-1%
COc1ccccc1C(=O)N/N=C/c1ccc2c(c1)OCO2	.	?	2.8µM*	11µM*	.	?
COc1cc(OC)nc(/N=C/N(C)C)n1	7%	-1%	-1%	-1%	-2%	-7%
CN(C)C(CNC(=O)c1ccc(NC(=O)c2cccs2)cc1)c1ccccc1 (stereo unspecified)	.	0%	-3%	0%	.	-5%
Cc1ccc(S(=O)(=O)NNC(=S)NCCc2ccccc2)cc1	.	0%	-1%	-2%	.	14%
O=C(Nc1cnccn1)c1csc2ccccc12	?	?	25%	19µM*	-3%	?
COC(=O)CCC(=O)OC1(C)C(=O)C2=CN(Cc3ccc4c(c3)OCO4)C(c3ccc(OC)cc3)=CC2=C(Br)C1=O (stereo unspecified)	0%[9.22 µM]	.	.	.	-1%[7.66 µM]	.
N/C(CS(=O)(=O)c1ccccc1)=N\OC(=O)c1ccc(F)cc1	.	?	-1%	6%	.	6%
C=CCn1c(=S)[nH]c2nc3c(cc2c1=O)CCCC3	-14%	16µM*	19%	-16%	-14%	16%
CC(=O)Oc1ccc(/C=C/c2nc3ccccc3c(=O)o2)cc1	.	4%	?	0.43µM*	.	?
CC1N/C(=C\C(=O)c2ccccc2)N(O)C1(C)C (stereo unspecified)	?	8.2µM*	2.2µM*	8.5µM*	-7%	1.4µM*
Cc1ccc2c(c1)sc1nc(=O)n(-c3ccccc3)c(=O)n12	.	?	0.56µM*	?	.	0.32µM*
COC(=O)c1cccc(NC(=O)/C=C/c2ccc3c(c2)OCO3)c1	-94%	-8%	2.8µM*	1.3µM*	-8%	2.5µM*
CCc1ccc(/C=C\C(=O)N2CCc3ccccc3C2)cc1	-3%	?	3%	7.6µM*	-6%	2%
Cc1onc(-c2ccccc2Cl)c1C(=O)NCC1CCCO1 (stereo unspecified)	0%	1%	-4%	0%	-2%	-6%
Cc1cc(C(=O)COc2ccccc2C(N)=O)c(C)n1C1CC1	-8%	5%	33%	15µM*	0%	?
Cc1c(CC(=O)O)c(=O)oc2cc(OCc3nn[nH]n3)ccc12	-6%	2%	-1%	1%	-9%	8%
O=C(Nc1ccc(Nc2ccccc2)cc1)c1cccc(F)c1	.	?	?	13µM*	.	4.5µM*
CCCNC(=O)c1cc(-c2ccc3c(c2)OCO3)on1	.	?	0.63µM*	3.8µM*	.	0.56µM*
Cc1cccc(OCc2nnc(NC(=O)c3cccs3)s2)c1	-20%	3%	-2%	5%	-2%	-1%
Cc1ccnc(NC(=O)Nc2ccc3c(c2)OCO3)c1	6.3µM*	?	0.63µM*	1.9µM*	-12%	0.5µM*
CCn1c(SCC(=O)Nc2ccc3c(c2)OCCO3)nnc1-c1c[nH]c2ccccc12	.	1%	-2%	13µM*	.	-3%
O=C1C2C3C=CC(CC3)C2C(=O)N1c1ccc(Cl)cc1 (stereo unspecified)	.	0%	5%	-22%	.	2%
SMILES	SMN2 splice up	ELG1 genotoxic	NPC1 promoter act	FLuc modulator	Luc counter	Rab9 promoter act
Cc1cc(NC(=O)c2cccc(Oc3ccccc3)c2)n[nH]1	?	?	2.8µM*	6.7µM*	-7%	0.89µM*
COc1ccc(/C=N/Nc2nonc2N)cc1	5%	3%	13%	?	-5%	23%
COc1ccccc1-c1cnn2c(NCc3ccccc3)cc(C)nc12	.	5%	16%	17µM*	.	24%
COC(=O)c1ccc(/C=C/c2nc3ccccc3c(=O)[nH]2)cc1	.	?	0.5µM*	0.67µM*	.	1.1µM*
Cc1ccc2c(c1)c(=O)c(Br)c(C)n2Cc1ccccc1	5%	3%	0%	2%	0%	-7%
COc1cccc(N2CC(O)=C(c3nc4ccccc4c(=O)[nH]3)C2=N)c1	-27%	?	-24%	?	-3%	-11%
Nc1nonc1C(=O)OCC(=O)c1ccc(Cl)cc1	-11%	0%	-3%	2%	4%	-3%
Clc1ccc(-n2ncc3c(N4CCCCCC4)ncnc32)cc1	-101%	0.15µM*	-11%	0.19µM*	-11%	-18%
O=C(O)c1cc(N=Cc2c(O)c3ccccc3oc2=O)ccc1O	.	-7%	-3%	7.6µM*	.	-5%
COc1ccc2c(c1OC)C(=O)OC2Nc1ccccn1 (stereo unspecified)	22%	1%	4%	5%	3%	-3%
COc1ccc(NC(=O)c2ccc3nc[nH]c3c2)cc1	.	22%	?	?	.	?
Cc1ccc(-n2c(=O)c(C#N)cc3c(=O)n4ccccc4nc32)cc1	4%	6%	-1%	1%	1%	1%
COc1cccc(NC(=O)c2ccc(C(=O)c3ccccc3)o2)c1	20µM*	0%	?	6.7µM*	3%	?
O=C(Nc1nccs1)c1ccc([N+](=O)[O-])cc1	.	14%	?	-13%	.	30%
O=C(Nc1nnc(-c2ccccc2Cl)o1)c1cccnc1	?	?	?	19µM*	-6%	?
O=C(COC(=O)c1cc(-c2ccccc2)nc2ccccc12)Nc1ccc2c(c1)OCO2	10%	1%	-2%	?	-2%	-2%
NC(=O)c1ccccc1NC(=O)c1ccc2c(c1)OCO2	.	?	1µM*	7.6µM*	.	1.8µM*
COc1ccc(-c2cc(C(=O)OCC(=O)Nc3ccc4c(c3)OCO4)c3ccccc3n2)cc1	13µM*	0%	22%	?	0%	21%
CC(CC(=O)Nc1nc2ccccc2[nH]1)c1ccccc1 (stereo unspecified)	?	?	4.5µM*	12µM*	-2%	4µM*
Cc1cc(/C=N/NC(=O)CC2(C)OCCO2)c(C)n1-c1cc(Cl)cc(Cl)c1	-30%	1%	-1%	-3%	-2%	-8%
Nc1ccc(S(=O)(=O)Nc2nc(-c3ccccc3)cc(-c3ccccc3)n2)cc1	.	3%	1%	-2%	.	1%
OCC1(Cc2ccccc2)CCN(CCCC2CCCC2)CC1	-18%	-10%	-1%	0%	0%	-2%
COC(=O)c1ccc(NS(=O)(=O)c2ccc3c(c2)oc(=O)n3C)cc1	-25%	-2%	2%	4%	16%	-10%
